Giardia killer = Giardia lamblia killing | Giardia lamblia trophozoite viability | activity change, % at 7.66 µM, hits read low | 340,000 compounds, 0.15% hits | AID 540267; in the data active = activity change below about -80%; inconclusive = between about -30% and that limit;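 note: parasites exposed to compound for two days anaerobically before the ATP read; % is set by controls: 0 for no effect and ±100 for the full control effect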
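Media and compound were dispensed first, then trophozoites at 100 cells/well; plates sat 48 hrs at 37 deg C without oxygen before ATP luminescence reagent was added and read after 15-30 min at room temperature.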
Vif-APOBEC3G blk = Vif-A3G binding inhibition. Potency, µM (series often up to 46.1 µM), for inactives: top-dose activity, negative = active, most hits filed as inhibitors. HeLa A3G-eYFP + Vif (tagged APOBEC3G with the HIV-1 protein that degrades it), YFP fluorescence, overnight. 410,000 compounds, 0.076% hits; note: potency is the fitted concentration of half-maximal effect; % is set by controls: 0 for no effect and ±100 for the full control effect; nearly all actives have a fitted effect of over 60% in size
Target sequence (Q9HC16 whole entry, looked up): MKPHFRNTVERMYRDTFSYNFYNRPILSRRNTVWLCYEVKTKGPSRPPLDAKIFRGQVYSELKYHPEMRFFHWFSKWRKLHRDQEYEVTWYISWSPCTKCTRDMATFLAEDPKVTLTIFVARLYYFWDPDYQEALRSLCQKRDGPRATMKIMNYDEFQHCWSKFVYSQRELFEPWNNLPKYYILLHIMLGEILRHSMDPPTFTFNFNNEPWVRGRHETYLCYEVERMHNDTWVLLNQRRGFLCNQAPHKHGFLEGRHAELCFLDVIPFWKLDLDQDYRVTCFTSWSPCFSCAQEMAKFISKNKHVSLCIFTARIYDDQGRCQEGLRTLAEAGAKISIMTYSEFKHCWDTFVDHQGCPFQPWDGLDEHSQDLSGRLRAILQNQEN
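HeLa cells stably expressing Vif and C-terminally eYFP-tagged A3G, seeded overnight at 37 deg C, then exposed to compound by pintool overnight at 37 deg C. Rise in yellow fluorescence (Ex 488/Em 500-530, Acumen) marks blocked Vif-driven A3G degradation.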
MCF10A rereplic = induces DNA re-replication in MCF 10a normal breast cells. 350,000 compounds, 2.9% hits. AID 624296. Potency, µM (highest dose often 46.1 µM), inactives show top-dose activity, positive = re-replication, usual class: activators. MCF 10A DNA re-replication, Hoechst nuclear intensity, 48 h; note: potency is the fitted concentration of half-maximal effect; % of control where 0% means no effect; nearly all actives have a fitted effect of over 50% in size
SW480 rereplic = DNA re-replication induction in SW480 cells; SW480 DNA re-replication, Hoechst DNA content imaging, 48 h; Potency, µM (titrated, usually from 46.1 µM), without a hit: at the top dose re-replication activation, hits mostly activators; 340,000 compounds, 1.8% hits; note: potency is the fitted concentration of half-maximal effect; % of control where 0% means no effect; nearly all actives have a fitted effect of over 55% in size
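DNA re-replication was detected as more nuclei of elevated Hoechst intensity after 48 hr exposure to compound (23 nL pinned per well of 250 cells).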
IL1B secr inh = blocks inflammasome-driven IL-1 beta release. THP-1 LPS/ATP IL-1B secretion, AlphaLISA, 16 h; active compounds read low. activity change, % at 57.5 µM. 360,000 compounds, 4.7% hits. AID 743279; in the data active = activity change below about -50%; inconclusive = mostly about -30% to -49%; note: % is set by controls: 0 for no effect and ±100 for the full control effect
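Secreted IL-1B measured by AlphaLISA bead assay after 16 h compound exposure of THP-1 cells; compounds (final up to 57.5 uM) added 1 h before LPS (250 ng/mL) and ATP (1.25 mM) stimulation; lower signal means less secretion.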
Vif-A3F inh = blocks the Vif interaction with APOBEC3F; HeLa A3F-eYFP + Vif (tagged APOBEC3F with the HIV-1 protein that degrades it), YFP fluorescence increase; Potency, µM (doses to about 46.1 µM), inactives show at the highest dose activity, negative = active; 390,000 compounds, 0.2% hits; note: potency is the fitted concentration of half-maximal effect; % of control where 0% means no effect; nearly all actives have a fitted effect of over 65% in size
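HeLa cells stably expressing A3F-eYFP plus Vif, plated and incubated overnight at 37 deg C, then exposed to compounds overnight at 37 deg C. Blocked degradation read as raised yellow fluorescence (Ex 488/Em 500-530).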
* marks the source's active call; other numbers are inactive results; ? = inconclusive; nt = no result given; [ ] = dose if it differs, or a comment. Most compounds without a hit are left out; they make up all but 6.9% or so of the library. Unless noted, calls come from the whole dose curve; as a rule, active = well fitted curve in the direction sought with a large enough effect; inconclusive = small, poorly fitted or top-dose-only effect, or another doubt; inactive = no such curve, though single readings can be large; an effect the other way counts as inactive or inconclusive.

SMILES	Giardia killer	Vif-APOBEC3G blk	MCF10A rereplic	SW480 rereplic	IL1B secr inh	Vif-A3F inh
COc1ccc(OC)c(-c2cc(C(=O)Nc3c(C)nn(Cc4ccc(Cl)cc4)c3C)no2)c1	-11	-1%	2%	?	-63*	-7%
CC(=O)c1cc(-c2ccccc2)n(CC(=O)Nc2ccc(C)c(C)c2)c1C	-7	-27%	23µM*	4%	-9	-9%
COc1cc2c(cc1OC)C(COc1ccc3c(C)cc(=O)oc3c1)N(C(=O)c1cccc(C)c1)CC2 (centres undefined)	nt	-2%	nt	nt	nt	-16%
Cc1nc(Nc2ncc(C(=O)Nc3c(C)cccc3Cl)s2)cc(N2CCN(CCO)CC2)n1	nt	-17%	19µM*	17µM*	nt	nt
CC(C)(C)OC(=O)NCc1ccc(CNC(=O)c2[nH]cnc2C(=O)N[C@@H](Cc2ccccc2)C(=O)OCc2ccccc2)cc1	-1	-3%	30%	3%	4	-6%
CCn1c(=O)c2cc(C(=O)NCCN(C)C)sc2c2ccccc21	4	6%	?	?	nt	-17%
Cc1ccc(Nc2nc(N)nc(CSc3nc4ccccc4s3)n2)cc1	-3	0%	?	?	-70*	1%
COc1ccc(OCC(=O)Nc2nc3ccccc3[nH]2)cc1	-12	1%	1%	0%	0	1%
Cc1cccc(Oc2sc(C(=O)c3ccccc3)c(N)c2C#N)c1	5	-9%	?	?	-86*	2%
CCN(CC(=O)Nc1ccc(NC(C)=O)cc1)Cc1c(O)ccc2cc(Br)ccc12	-13	-1%	14%	5%	-57*	-2%
CC(=O)N(C(C)=O)c1c(C#N)c(C)n(-c2ccccc2)c1C(=O)c1ccccc1	9	-9%	6.5µM*	?	22	-8%
O=C(NCc1ccco1)c1ccc2c(c1)N(Cc1ccc(Cl)cc1)C(=O)c1ccccc1S2(=O)=O	nt	2%	nt	nt	nt	-6%
O=C1OCCN1C(=O)[C@H]1[C@H](c2ccc(Cl)cc2)C(c2cccc(Cl)c2)=NN1c1ccccc1	1	-3%	?	12µM*	31	-7%
COc1ccc(CN(C)C(=O)c2cccc(S(=O)(=O)NCc3ccccc3)c2)cc1F	nt	-4%	nt	nt	9	-1%
Cc1ccc2nc(SCC(=O)Nc3cc(C(F)(F)F)ccc3N3CCOCC3)[nH]c2c1	-3	?	0.58µM*	5.2µM*	29	1%
Cc1cc(C)cc(OCCOCCn2c(-c3ccc(Cl)cc3)nc3ccccc3c2=O)c1	nt	-4%	nt	nt	nt	-8%
CC(C)CCOc1ccc(CC(=O)NO)cc1	nt	2%	nt	nt	nt	nt
COc1ccc(C(=O)C=Cc2cccs2)c(O)c1	-18	-28%	?	?	-54*	0%
Cc1ccc([C@H]2N[C@]3(CCCN(Cc4ccc(C(F)(F)F)cc4)C3=O)[C@H]3C(=O)N(Cc4ccccc4)C(=O)[C@@H]23)cc1	nt	-7%	nt	nt	-70*	-2%
Cc1nc2nc(NC(=O)CC(C)C)[nH]n2c(=O)c1Cc1ccccc1	nt	-2%	nt	nt	nt	2%
Cc1[nH]c2ccccc2c1C(=O)c1cc(Cc2ccccc2)sc1N	nt	nt	nt	nt	-51*	nt
C=C1C=C(C(F)F)n2ncc(C(=O)NCc3ccccc3OC)c2N1	nt	3%	nt	nt	nt	nt
CC(C)c1noc(-c2ccccc2OCC(=O)Nc2ccc([N+](=O)[O-])cc2)n1	nt	-1%	nt	nt	nt	0%
OCCCNc1cc(-c2ccnc(Nc3cccc(Cl)c3)n2)ccn1	-29	-16%	?	?	-108*	-2%
Fc1ccc(-c2csc(=Nc3cccc(C(F)(F)F)c3)n2Cc2ccc3c(c2)OCO3)cc1	nt	3%	nt	nt	nt	2%
SMILES	Giardia killer	Vif-APOBEC3G blk	MCF10A rereplic	SW480 rereplic	IL1B secr inh	Vif-A3F inh
CCCSc1ncc(Cl)c(C(=O)Nc2sc3c(c2C(N)=O)CCCC3)n1	nt	7.1µM*	nt	nt	nt	nt
Cc1cc(C)cc(-n2c(C)cc(/C=C3\C(=N)N4N=C(CC(C)C)SC4=NC3=O)c2C)c1	-3	0%	18µM*	2%	-3	-12%
Cc1cc(C)cc(NC(=O)C2CCCN2S(=O)(=O)c2cccc3nsnc23)c1 (centres undefined)	nt	3%	nt	nt	nt	1%
CCOc1ccc(NC(=O)c2ccc(-c3nc(COc4ccccc4)c(C)o3)cc2)cc1	nt	2%	nt	nt	nt	0%
Cc1cc(C2=NNC(=Nc3ccccc3)SC2)c(C)n1C	10	2%	4%	11%	-20	-26%
COC(=O)c1ccc(/C=C/C(=O)c2ccc(OC)cc2)cc1	-14	-8%	?	?	?	0%
Cc1ncc([N+](=O)[O-])n1CCOC(=O)C12CC3CC(CC(C3)C1)C2	?	-1%	10%	-4%	?	-9%
O=C(NNC(=S)Nc1ccccc1)c1ccccc1[N+](=O)[O-]	-4	1%	-3%	3%	-73*	1%
CCCCCCCCNc1ccccc1S(=O)(=O)NCc1ccccc1	-4	2%	5.2µM*	-6%	0	?
COc1ccc(/C=N/n2c(N)c(S(=O)(=O)c3cccs3)c3nc4ccccc4nc32)cc1OC	-13	1%	?	2%	?	2%
Cc1cc(=O)oc2cc(OC(C)C(=O)NC3CCN(Cc4ccccc4)CC3)ccc12 (centres undefined)	19	-1%	0%	-2%	-3	-1%
COc1cccc(NC(=O)CC(=O)c2ccc([N+](=O)[O-])cc2)c1	4	4%	10%	-4%	-20	1%
COC(=O)CC1Oc2ccc(F)cc2-n2cc(-c3ccc(C)cc3)nc21 (centres undefined)	nt	-3%	nt	nt	nt	1%
CN(C)CCCn1c2c(c(SCC(=O)Nc3cccc4ccccc34)nc1=O)CCCC2	-5	11%	7%	-8%	-97*	3%
CC1CCCCN1CCNC(=O)c1ccc2c(=O)n(Cc3ccc(Cl)cc3)c(=S)[nH]c2c1 (centres undefined)	13	1%	7.3µM*	?	-97*	7%
Cc1ccc(S(=O)(=O)N2CCCc3cc(NC(=O)c4ccc(C(F)(F)F)cc4)ccc32)cc1	nt	5%	nt	nt	nt	-2%
CCCN(Cc1cc2cc(C)ccc2[nH]c1=O)C(=O)c1cccc([N+](=O)[O-])c1	15	0%	22%	2.3µM*	-16	3%
NS(=O)(=O)c1ccc(NC(=O)CN2C(=O)COc3ccc(Cl)cc32)cc1	nt	-2%	nt	nt	nt	-2%
Cn1cc(CCNC(=O)CC2C(=O)NCCN2Cc2cccc(Oc3ccccc3)c2)cn1 (centres undefined)	-3	-3%	?	26µM*	-9	-10%
O=C1OC(C(=O)Nc2cc(C(F)(F)F)ccc2Cl)Cc2ccccc21 (centres undefined)	nt	-2%	nt	nt	nt	1%
